This note sets out measurements from PubChem BioAssay (NCATS).

Values without a mark were called inactive. Records with an inconclusive call do not appear. Active and inactive are the calls of the source. Calls follow the shape of the dose curve; as a rule, active = well fitted curve in the direction sought with a large enough effect; inconclusive = small, poorly fitted or top-dose-only effect, or another doubt; inactive = no such curve, though single readings can be large; an effect the other way counts as inactive or inconclusive.

The test system of experiment [1] is Zika virus NS2B-NS3 protease (linked construct). The experiment in a line: Primary screen NINDS Rhodamine qHTS for Zika virus inhibitors (AID 1347160). Also: nearly all actives have a fitted effect of over 55% in size. The essentials: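 Rhodamine110-peptide cleavage (1.5 µM substrate) by 25 nM linked NS2B-NS3 enzyme at pH 8.0 (Tris, Tween 20), after 15 min RT preincubation with compounds; 15-min fluorescence change normalized to controls and Hill-fitted.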
For orientation: qHTS replaces the single test concentration by a dilution series.

In experiment [2] the target is Calcium and integrin-binding protein 1 (Homo sapiens) (UniProt Q99828). The experiment can be described thus: Primary qHTS for Identification of Calcium Integrin Binding Protein 1 (CIB1) Competitor (AID 1508620).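 Also: GST tagged CIB1 binding a fluorescein labelled alphaIIb integrin peptide tracer; top concentration of the series differs between compounds.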 The essentials: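 Fluorescence polarization competition: CIB1-GST (1 uM final) preincubated with compound 15 min at room temperature, then FITC-labeled alphaIIb peptide (100 nM final) added for another 15 min. Polarization read at Ex 480/Em 540.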

A short description of experiment [3]: Primary qHTS for inhibitors of nuclear receptor binding SET domain protein 2 (NSD2) in an isogenic RCH-ACV NSD2 p.E1099K mutant (9B) (AID 1645876). Also: potency is read from the fitted curve at half-maximal effect; nearly all actives have a fitted effect of over 70% in size.
The nature of experiment [4]: Primary qHTS for inhibitors of nuclear receptor binding SET domain protein 2 (NSD2) in an RCH-ACV wild type WT cells (2C) (AID 1645877). Also: potency is read from the fitted curve at half-maximal effect; nearly all actives have a fitted effect of over 70% in size.
Experiment [5] addresses Glutathione peroxidase 1 (Homo sapiens) (UniProt P07203). The experiment can be described thus: Primary qHTS Assay for Inhibitors of Recombinant Selenoprotein Glutathione Peroxidase 1 (GPX1) (AID 1845191). Also: nearly all actives have a fitted effect of over 65% in size. The essentials:
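GPX1 10 nM, GR 100 nM, GSH 1 mM, NADPH 0.5 mM, CHP 0.5 mM (final). 30-min cpd preincubation, RT. Ex340/Em450 read t=0, t=15 min.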

The target in experiment [6] is Phospholipid hydroperoxide glutathione peroxidase GPX4 (Homo sapiens) (UniProt P36969). The experiment can be described thus: Primary qHTS Assay for Inhibitors of Recombinant Selenoprotein Glutathione Peroxidase 4 (GPX4) (AID 1845192). Also: nearly all actives have a fitted effect of over 65% in size. Also: potency is read from the fitted curve at half-maximal effect. To be noted: outcome: dose series up to 50 µM unless noted. The essentials:
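qHTS, GR-coupled: GPX4 200 nM + cpd 30 min RT → GSH 1 mM, NADPH 0.5 mM, GR 100 nM → CHP 0.5 mM start; fluor 340/450 at t0 and t15 min; no-enzyme wells as control.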

For experiment [7], the target named is Luciferin 4-monooxygenase (Photinus pyralis) (UniProt P08659). The experiment can be described thus: Primary firefly luciferase (FLuc) qHTS assay for identification of artifact compounds. (AID 1845220). Also: nearly all actives have a fitted effect of over 60% in size. Also: potency is read from the fitted curve at half-maximal effect. The essentials: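 In this counter-screen for luciferase artifacts, test compounds met substrate (10 uM each luciferin and ATP) before 10 nM enzyme started the reaction. Light output was measured 5 min later.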

The nature of experiment [8]: Primary fluorescence-based thiol-reactive (MSTI) qHTS assay for identification of artifact compounds. (AID 1845221).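 Also: thiol-reactive compounds lower the probe fluorescence signal; nearly all actives have a fitted effect of over 65% in size.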 In outline: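 qHTS titration of compound; 4 uM MSTI, PBS pH 7.4, 2% DMSO; 1 h RT, dark; fluorescence 525/598 nm; normalized to Acetyl-MSTI and MSTI; 4-parameter Hill fit.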
The test system of experiment [9] is Nanoluciferase (engineered Oplophorus gracilirostris luciferase). The experiment in a line: Primary Nanoluciferase (NLuc) qHTS assay for identification of artifact compounds. (AID 1845222).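 Also: NLuc secreted into diluted conditioned medium of S16 cells.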 In outline:
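Using secreted nanoluciferase in S16 culture medium (0.22 um filtered, 1:55 dilution), compounds were preincubated 15 min at RT. Signal was generated with Nano-Glo reagent (1:100) over 5 min.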

Experiment [10] is described as follows: Primary redox qHTS assay for identification of artifact compounds. (AID 1845223). The essentials: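 Redox-cycling detection via DTT (250 uM final) oxidation coupled to Amplex Red (25 uM)/HRP (250 mU/mL) in HBSS. 15 min preincubation plus 30 min after DTT, room temperature. Ex/Em 525/598 nm; 4-parameter Hill fit against DMSO and 10 uM DA3003.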
The test system of another experiment is C33A. The experiment in a line: Primary qHTS to identify gynecologic anti-cancer compounds using libraries of approved drugs and bioactive compounds (AID 1345084). Also: nearly all actives have a fitted effect of over 55% in size. Also: potency is read from the fitted curve at half-maximal effect. To be noted: Gynecologic cancer cell panel viability, ATPlite luminescence, 48 h; series mostly up to 57.5 µM. In outline:
(§1)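 Cells, 1,000 per well, were allowed to settle for 16 h at 37 C before compound addition. Five concentrations were tested for 48 h, and viability was read by ATPlite luminescence after 15 min at room temperature.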

For a further experiment, the system named is CAOV3. Described as above. To be noted: Gynecologic cancer cell panel viability, ATPlite luminescence, 48 h; series mostly up to 57.5 µM. The essentials:
as §1
(In general: Cellular ATP, detected with luciferase, serves as a proxy for viable cell number.)

A further experiment concerns CASKI. The description is as above. The conditions noted are these: Gynecologic cancer cell panel viability, ATPlite luminescence, 48 h; series mostly up to 57.5 µM. The essentials:
as §1

Another experiment concerns Es-2. The description is as above. To be noted: Gynecologic cancer cell panel viability, ATPlite luminescence, 48 h; series mostly up to 57.5 µM. In outline:
as §1

In the next experiment the test system is HeLa. The description is as above. The conditions noted are these: Gynecologic cancer cell panel viability, ATPlite luminescence, 48 h; series mostly up to 57.5 µM. The essentials: as §1
A further experiment deals with Hek293T. The description is as above. To be noted: Gynecologic cancer cell panel viability, ATPlite luminescence, 48 h, control line for the selectivity index; series mostly up to 57.5 µM. The essentials: as §1
The test system of another experiment is JEG-3. Described as above. The conditions noted are these: Gynecologic cancer cell panel viability, ATPlite luminescence, 48 h; series mostly up to 57.5 µM. The essentials:
as §1

The test system of the next experiment is OV90. The experiment is described as above. The conditions noted are these: Gynecologic cancer cell panel viability, ATPlite luminescence, 48 h; series mostly up to 57.5 µM. The essentials: as §1
The subject of a further experiment is Tov-21-G. Described as above. To be noted: Gynecologic cancer cell panel viability, ATPlite luminescence, 48 h; series mostly up to 57.5 µM. The essentials:
as §1

A further experiment relates to Tov112D. The description is as above. The conditions noted are these: Gynecologic cancer cell panel viability, ATPlite luminescence, 48 h; series mostly up to 57.5 µM. In outline: as §1

Chain of Phospholipid hydroperoxide glutathione peroxidase GPX4 (Homo sapiens) (P36969 whole entry, looked up): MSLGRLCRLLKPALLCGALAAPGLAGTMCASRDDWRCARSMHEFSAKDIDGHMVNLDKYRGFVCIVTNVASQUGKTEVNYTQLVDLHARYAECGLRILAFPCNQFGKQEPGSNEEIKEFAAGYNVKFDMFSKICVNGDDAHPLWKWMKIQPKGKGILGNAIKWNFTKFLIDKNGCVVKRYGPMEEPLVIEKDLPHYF
Chain of Glutathione peroxidase 1 (Homo sapiens) (P07203 whole entry, looked up): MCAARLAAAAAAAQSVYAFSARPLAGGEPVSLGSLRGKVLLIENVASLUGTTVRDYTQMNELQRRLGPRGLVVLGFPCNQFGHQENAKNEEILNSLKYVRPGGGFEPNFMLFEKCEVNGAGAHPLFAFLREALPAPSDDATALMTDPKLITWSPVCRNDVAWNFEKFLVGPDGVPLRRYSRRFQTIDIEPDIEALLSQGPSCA
Chain of Calcium and integrin-binding protein 1 (Homo sapiens) (Q99828 whole entry, looked up): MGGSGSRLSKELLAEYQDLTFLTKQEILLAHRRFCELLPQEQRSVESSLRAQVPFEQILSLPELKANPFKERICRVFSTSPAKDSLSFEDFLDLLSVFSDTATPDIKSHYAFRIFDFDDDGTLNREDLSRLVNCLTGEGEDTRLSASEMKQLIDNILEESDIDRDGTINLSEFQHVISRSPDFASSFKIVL

As for `C[C@@H](c1nc(-c2ccc(C#N)cc2)cs1)[C@](O)(Cn1cncn1)c1cc(F)ccc1F`, the Potency entry in [1], in experiment [5], in [6], in experiment [7], in experiment [8] and in experiment [9] was “inactive” each time. In addition, the Potency entry (in experiment [10]; in the experiment on C33A; in the experiment on CAOV3; with CASKI; in the experiment on Es-2; in the experiment on HeLa) was “inactive” each time. Also, the Potency entry with Hek293T, with JEG-3, with OV90, in the experiment with Tov-21-G and with Tov112D was “inactive” throughout. The outcome in experiment [2] was inactive. The Potency was 8.17 µM (active) in experiment [3] and 11.5 µM (active) in experiment [4].
As to `COc1cc2ncnc(Oc3cccc(NC(=O)Nc4cc(C(C)(C)C(F)(F)F)on4)c3)c2cc1OC`, the Potency result in [1], in [5], in [6], in experiment [7], in [8] and in [9] was “inactive” each time. The Potency result (in experiment [10]; with C33A; with CAOV3; with CASKI; in the experiment on Es-2; in the experiment with HeLa) was “inactive” each time. In addition, the Potency entry in the experiment on Hek293T, in the experiment on JEG-3, in the experiment with OV90, with Tov-21-G and in the experiment on Tov112D was “inactive” in each case. The result in experiment [2] was inactive.
As for `CC(C)(C)c1ccc(-c2nc3ccccc3[nH]2)cc1`, the Potency result in [1], in experiment [5], in experiment [6], in experiment [8], in experiment [9] and in [10] was “inactive” each time. Moreover, the outcome in [2] was inactive. Besides, the Potency in experiment [3] was 8.93 µM (active); in experiment [4], 6.32 µM (active); in experiment [7], 0.0294 µM (active); in the experiment on C33A it was 1.26 µM (active); with CAOV3, 0.891 µM (active); with CASKI, 1.12 µM (active). Also, the Potency with Es-2 is 1.58 µM (active); in the experiment with HeLa, 2.24 µM (active); in the experiment with Hek293T, 2.24 µM (active); in the experiment on JEG-3, 1.78 µM (active); in the experiment on OV90, 1.41 µM (active); with Tov-21-G, 1.41 µM (active). Also, the Potency with Tov112D is 3.98 µM (active).
With `CCN1CCN(Cc2ccc(-c3cc4c(NC(C)c5ccccc5)ncnc4[nH]3)cc2)CC1` (centres undefined), the Potency result (in [1]; in experiment [7]; in experiment [8]; in experiment [9]; in [10]; in the experiment with C33A) was “inactive” each time. Besides, the Potency result in the experiment with Es-2, in the experiment on HeLa, in the experiment on Hek293T and with JEG-3 was “inactive” in each case. For the same molecule, the result in experiment [2] was inactive. Also, the Potency in experiment [3] is 4.59 µM (active); in experiment [4] it was 5.78 µM (active); in experiment [6], 14.3 µM (active); in the experiment on Tov-21-G, 4.47 µM (active).
For `CCCCn1ccc(N2CCC(c3ccccc3)CC2)c(Cl)c1=O`, the Potency result in experiment [1], in experiment [5], in [6], in experiment [8], in experiment [9] and in experiment [10] was “inactive” in each case. Besides, the result in experiment [2] was inactive. Besides, the Potency in [3] is 23 µM (active); in [4], 18.3 µM (active); in the experiment on Es-2, 28.2 µM (active); with Hek293T, 31.6 µM (active); with Tov-21-G, 28.2 µM (active).
For the molecule `CCC(C)n1cc(C)c2c(C(=O)NCc3c(C)cc(C)[nH]c3=O)cc(-c3ccc(N4CCNCC4)nc3)cc21` (centres undefined), the Potency entry (in experiment [1]; in experiment [7]; in experiment [9]; in [10]; in the experiment on C33A; in the experiment on CASKI) was “inactive” in each case. Besides, the Potency entry in the experiment on Es-2, in the experiment with HeLa, with Hek293T, in the experiment with JEG-3, in the experiment on OV90 and with Tov-21-G was “inactive” throughout. Besides, in the experiment with Tov112D, the Potency entry was “inactive”. Besides, in experiment [2], the result was inactive. The Potency was 20.5 µM (active) in experiment [3] and 14.5 µM (active) in [4].
`O=S(=O)(c1cccc2ccccc12)n1ccc2ccc(N3CCN4CCCC4C3)cc21` (centres undefined): the Potency entry (in experiment [1]; in [5]; in [6]; in experiment [7]; in experiment [9]; in the experiment on C33A) was “inactive” each time. Besides, the Potency result with CAOV3, in the experiment with CASKI, with Es-2, in the experiment with HeLa, with Hek293T and in the experiment with JEG-3 was “inactive” throughout. Besides, the Potency entry in the experiment on OV90, in the experiment with Tov-21-G and in the experiment with Tov112D was “inactive” throughout. Moreover, the result in experiment [2] was inactive. The Potency in experiment [3] and in [4] was 14.5 µM (active) in each case.
